# Bioassay records: PubChem, National Center for Advancing Translational Sciences (NCATS)
# Coupling enz: qHTS Assay for Inhibitors of Fructose-1,6-bisphosphate Aldolase from Giardia Lamblia: Coupling assay counterscreen | activity change, negative = inhibition, % at 58.2 µM, hits read low | coupling enzyme system counterscreen, AmpLite Red fluorescence | AID 2472, 2010 | hit rate 0.67% among 290,000; in the data active = activity change below about -30%
#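 Activity here indicates interference with the coupling reaction, not aldolase inhibition. Compounds at 57.5 uM final met coupling enzymes for 10 min at RT; substrate and AmpLite Red detection followed, with a 525/598 nm fluorescence read after 20 min.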
# Sfp inh: qHTS Assay for Inhibitors of Bacillus subtilis Sfp phosphopantetheinyl transferase (PPTase); 4'-phosphopantetheinyl transferase ffp (Bacillus subtilis), Q9F4F7; Biochemical Sfp PPTase activity, qHTS; Potency, µM, without a hit: largest response in the series, negative = inhibition, actives largely listed as inhibitors; hit rate 3.5% among 310,000; AID 1490, 2009;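 also: the enzyme is Sfp with the accession as filed and its product quenches rhodamine fluorescence; potency is read from the fitted curve at half-maximal effect; 0% = enzyme reaction without inhibitor and -100% = no enzyme wells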
#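 Fluorescence-quenching assay: 15 nM Sfp-PPTase preincubated 15 min at room temperature with compound, then 5 uM rhodamine-CoA and 12.5 uM BHQ-2-labelled YbbR peptide added. Fluorescence (ex 525/em 598 nm) read at start and after 30 min; difference gives rate.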
# Tau fibril FP: qHTS for Inhibitors of Tau Fibril Formation, Fluorescence Polarization; Microtubule-associated protein tau (Homo sapiens), P10636; K18 P301L tau heparin fibrillization, Alexa594 FP, 6 h; Potency, µM (top dose mostly 57.7 µM), inactives show at the highest dose activity, negative = inhibition, usual class: inhibitors; hit rate 0.39% among 280,000; AID 1468, 2008; also: potency is read from the fitted curve at half-maximal effect; nearly all actives have a fitted effect of over 55% in size
# Target sequence (P10636 561-689 P618L limits assumed): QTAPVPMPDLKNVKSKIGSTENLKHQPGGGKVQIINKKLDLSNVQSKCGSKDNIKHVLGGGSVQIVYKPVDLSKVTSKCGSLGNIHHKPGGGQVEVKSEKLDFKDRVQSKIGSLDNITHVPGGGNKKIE
#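 Human tau K18 […] P301L fragment, 15 uM unlabeled plus 0.24 uM Alexa 594-labeled tau (final), with compound and 20 uM heparin in 100 mM sodium acetate pH 7; 6 hr at 37 C, then Alexa 594 FP read.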
# Tau ThT inhib: qHTS for Inhibitors of Tau Fibril Formation, Thioflavin T Binding; hit rate 2.1% among 270,000; Microtubule-associated protein tau (Homo sapiens), P10636; Potency, µM (top dose mostly 57.4 µM), for inactives: at the top dose activity, negative = inhibition, hits mostly inhibitors; AID 1460, 2008; recombinant tau K18 P301L, heparin-induced fibrillization, ThT fluorescence; also: potency is read from the fitted curve at half-maximal effect; nearly all actives have a fitted effect of over 55% in size
#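 Using a mix of unlabeled (15 uM) and Alexa 594-labeled (0.24 uM) tau K18 P301L, heparin-triggered fibrillization over 6 hr at 37 C was scored by ThT fluorescence.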
# Tau fluor counter: Counterscreen qHTS for Inhibitors of Tau Fibril Formation, Fluorescence Polarization | hit rate 0.93% among 280,000 | tau K18 P301L Alexa594 fluorescence, heparin fibrillization | Potency, µM (series often up to 57.7 µM), inactives show at the highest dose activity change, negative = decrease; also: potency is read from the fitted curve at half-maximal effect; nearly all actives have a fitted effect of over 55% in size
#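 Human tau K18 P301L (15 uM unlabeled, 0.24 uM Alexa 594-labeled) in 100 mM sodium acetate pH 7 with 20 uM heparin, 6 hr at 37 C. ThT 30 uM added, 1 hr ambient; Alexa 594 FP and total fluorescence read at 555/632 nm.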
# * marks the source's active call; other numbers are inactive results; ? = inconclusive; nt = no result given; [ ] = remark or other dose. Shown are actives, neighbours in structure and some others; about 5.2% of the full set was active somewhere. Unless noted, calls follow the shape of the dose curve; as a rule, active = well fitted curve in the direction sought with a large enough effect; inconclusive = small, poorly fitted or top-dose-only effect, or another doubt; inactive = no such curve, though single readings can be large; an effect the other way counts as inactive or inconclusive. Unless noted, % is scaled to controls: 0 for no effect and ±100 for the full control effect.
SMILES,Coupling enz,Sfp inh,Tau fibril FP,Tau ThT inhib,Tau fluor counter
CC(C)CO/N=C1/C[C@@H](O)[C@@H](O)[C@@H]2[C@@H]3C(=O)N(C4CCCCC4)C(=O)[C@H]3CC[C@@H]12,0,19%,-5%[11.6 µM],-14%[11.5 µM],-16%[11.6 µM]
Cc1ccc2c(nc3s/c(=C\c4ccc(-c5ccccc5C(=O)O)o4)c(=O)n32)c1C,0,-10%,nt,nt,nt
COc1ccc(C(OCCN2CCC[C@H](C(=O)O)C2)(c2ccc(OC)cc2)c2ccc(OC)cc2)cc1,-1,-11%,nt,nt,nt
CCOc1ccc(Nc2nnc(-n3nc(C)cc3C)c3ccccc23)cc1,nt,nt,8%,?,?
COc1ccc2c(c1)CC/C(=C\Nc1ccc3c(c1)OCO3)C2=O,-49*,22µM*,?,1.3µM*,14µM*[quencher]
O=C(COc1ccccc1)Nc1cccc(-c2nc3cc4ccccc4cc3[nH]2)c1,-5,14%,?,?,16µM*[quencher]
COc1ccc(Br)cc1CNC(=O)c1cc(=O)[nH]c2ccc(S(=O)(=O)N3CCCCC3C)cc12 (centres undefined),nt,nt,?,5%,?
CCCCC12CN3CC(C)(CN(C1)C3c1c[nH]c3ccccc13)C2=O (centres undefined),nt,nt,12%,5%,?
Nn1c(C2COc3ccccc3O2)n[nH]c1=S (centres undefined),-2,7.1µM*,?,?,-14%
O=C(NC1CCCCC1)c1sc(=S)n2c1[nH]c(=O)c1ccccc12,3,-77%,12%,14µM*,?
COc1ccc(C(=O)c2c(C(F)(F)F)oc3c2C(=O)c2ccccc2C3=O)cc1,-43*,-1%,?,?,?
Cc1cccc(N2CCN(C(=O)c3cnn(-c4ccccc4)c3C3CCN(C(=O)OC(C)(C)C)CC3)CC2)c1C,nt,nt,-1%,?,-8%
CCCCOC(=O)c1ccc(NC(=O)Cn2nnc3sc4c(c3c2=O)CCCC4)cc1,nt,nt,?,1%,?
Cc1ccc(N2C(=O)[C@@H]3[C@H](C2=O)[C@H]2C=CC=NN2[C@@H]3C(=O)Nc2ccccc2)cc1,-4,-14%,7%,-13%,1%
Cc1cc(C(C)C)n2c(nc3ccccc32)c1C#N,-2,25%,7%,-5%,-3%
CCC(C)(C)n1nnnc1C(c1cc2cc(C)ccc2[nH]c1=O)N1CCCc2ccccc21 (centres undefined),-19,20µM*,0%,?,-20%
O=C(/C=C/C(=O)Oc1ccccc1C(=O)O)Oc1ccccc1C(=O)O,0,-5%,25µM*,25µM*,-13%
CNCCCOc1ccc(C)cc1OC,-3,45µM*,-10%,-6%,-10%
Cc1ccc(Nc2nc(-c3c(C)nc4ccccn34)cs2)cc1,0,45µM*,?,11µM*,10µM*[quencher]
Cc1conc1NC(c1cccs1)c1ccc2cccnc2c1O (centres undefined),-6,50µM*,2%,?,-25%
Cc1ccc(NC(=O)Cn2c(O)c(N=NC(=O)c3cc4ccccc4cc3O)c3ccccc32)cc1,0,-16%,15%,?,-22%
Fc1ccccc1CN1CCCCCCC1,0,56µM*,0%,-2%,3%
CCOCCCNC(=S)N(CCO)Cc1cc2cc3c(cc2[nH]c1=O)OCCO3,1,56µM*,nt,nt,nt
CC1=C(C(=O)Nc2ccc(C)cc2C)C(c2ccc[nH]2)n2ncnc2N1 (centres undefined),nt,nt,0%,4%,1%
Clc1cccc(CSc2ccc(-c3ccco3)nn2)c1,-1,35µM*,3%,?,-18%
SMILES,Coupling enz,Sfp inh,Tau fibril FP,Tau ThT inhib,Tau fluor counter
Cc1cccc(-c2noc(CN(C(=O)c3ccccc3Cl)C(C)C)n2)c1,nt,nt,4%,-10%,-19%
Cc1ccccc1-c1nccc(NCCN2CCOCC2)n1,-1,?,nt,nt,nt
COc1ccc([C@@H]2CC(=O)c3c(O)cc(O[C@@H]4O[C@H](CO[C@@H]5O[C@@H](C)[C@H](O)[C@@H](O)[C@H]5O)[C@@H](O)[C@H](O)[C@H]4O)cc3O2)cc1,0,6%,nt,nt,nt
CC(C)Oc1ccc(OCCn2c(=S)[nH]c3c(N)ncnc32)cc1,8,50µM*,1%,?,?
CC[C@@]1(c2ccccc2)NC(=O)NC1=O,0,-6%,nt,nt,nt
CCOc1ccc(N=C2NC(=O)S/C2=C\c2ccc(Cl)cc2)cc1,2,5%,-9%,?,-21%
O=[N+]([O-])c1ccc(N2CCCC2)cc1NC1CC1,-1,-22%,-6%,14µM*,-17%
Cc1cc(C)n(-c2nc(C)c(C)c(=O)n2CC(=O)Nc2cccc([N+](=O)[O-])c2)n1,nt,nt,-17%,-8%,-27%
Cc1c(NC(=O)Oc2ccccc2)sc(=S)n1C,2,56µM*,5%,-15%,-9%
CN(Cc1cnccn1)C(=O)C1CCC(=O)N(CCc2ccccc2)C1 (centres undefined),-1,10%,nt,nt,nt
O=C(NN=C1c2ccccc2-c2ccccc21)c1ccccc1,0,?,?,22µM*,-22%
COc1ccc(N/C=C2\CCc3ccccc3C2=O)cc1,-39*,56µM*,-15%,0.89µM*,28µM*[quencher]
O=C(CN1c2ccccc2Sc2ccccc21)NNC(=O)Nc1ccc(Cl)c(Cl)c1,0,-9%,?,?,5µM*[quencher]
Cc1ccc(S(=O)(=O)Oc2cccc(/C=N/n3cnnc3)c2)cc1,-21,-6%,-9%,0%,-6%
N#C/C(=N\Nc1cc(Cl)cc(Cl)c1)c1nnc2n1CCCCC2,3,?,-1%,0%,-3%
O=C(c1ccc2c(=O)n(CCc3ccccc3)c(=O)[nH]c2c1)N1CCN(c2ccc(Cl)cc2)CC1,nt,nt,-7%,-17%,-28%
COc1ccc(NS(=O)(=O)c2ccc(N3CCCC3)c(NC(=S)Nc3cccc(S(=O)(=O)N(C)C)c3)c2)cc1,0,4µM*,?,25µM*,?
COc1ccc(NS(=O)(=O)c2ccc(Br)cc2)cn1,-1,8%,nt,nt,nt
COc1ccccc1N1CCN(/N=C\c2ccc(C)o2)CC1,-7,79µM*,6%,-10%,-8%
O=C(Nc1ccc(Cl)c(Cl)c1)Nc1cc(S(=O)(=O)N2CCOCC2)ccc1N1CCCC1,-2,4%,?,5%,7.9µM*[quencher]
